Assay results taken from PubChem BioAssay.
The source made the active and inactive calls. Unless noted, how the calls were made is not given here.

Experiments:
[1] = compound effects on lung adenocarcinoma cell viability – A549, calcein-AM fluorescence, 48 h, basal, profiling panel (AID 1162); details: higher = more signal; further: test concentration not given here
[2] = compound effects on differentiated 3T3-L1 adipocyte viability – cell-based, 3T3-L1 adipocytes, calcein-AM fluorescence, 48 h, basal, profiling panel (AID 1163); details: 3T3-L1 adipocytes viability, higher = more signal; further: test concentration not given here
[3] = compound effects on hepatocellular carcinoma cell viability – HepG2, calcein-AM fluorescence, 48 h, basal, profiling panel (AID 1164); details: higher = more signal; further: test concentration not given here
[4] = compound effects on multiple myeloma cell viability – MM1S, calcein-AM fluorescence, 48 h, basal, profiling panel (AID 1165); details: higher = more signal;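 further: viability of MM1S multiple myeloma cells under basal unstimulated conditions; test concentration not given here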
[5] = calcein-AM signal in unstimulated myeloma cells – cell-based, calcein-AM fluorescence, 48 h, PK04 Diversity Set, profiling panel (AID 1166); details: RPMI8226 myeloma viability, higher = more signal;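 further: cells grown under basal conditions without added stimulus; test concentration not given here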
[6] = JC-1 mitochondrial signal, unstimulated HepG2 cells – cell-based, JC-1 fluorescence, 24 h, 100 nL compound, profiling panel (AID 1167); details: HepG2 mitochondrial potential, higher = more signal; further: test concentration not given here
[7] = JC-1 mitochondrial signal, unstimulated adipocytes – cell-based, JC-1 fluorescence, 3T3-L1 adipocytes, 24 h, 100 nL compound, profiling panel (AID 1168); details: JC-1 mitochondrial fluorescence, higher = more signal, called active from +8 up or from −8 down; further: test concentration not given here
[8] = JC-1 mitochondrial signal, unstimulated myeloma cells – cell-based, JC-1 fluorescence, RPMI8226, 24 h, 100 nL compound, profiling panel (AID 1169); details: JC-1 mitochondrial potential fluorescence, higher = more signal; further: test concentration not given here
[9] = JC-1 mitochondrial signal, unstimulated MM1S myeloma – cell-based, JC-1 fluorescence, 24 h, 100 nL compound, profiling panel (AID 1170); details: MM1S mitochondrial potential, higher = more signal; further: test concentration not given here
[10] = resazurin metabolic signal in A549 cells – cell-based, resazurin fluorescence, 24 h, PK04 Diversity Set, profiling panel (AID 1171); details: A549 viability, higher = more signal, called active from +8 up or from −8 down; further: test concentration not given here
[11] = resazurin metabolic signal in HepG2 cells – cell-based, resazurin fluorescence, 24 h, PK04 Diversity Set, profiling panel (AID 1172); details: HepG2 viability, higher = more signal; further: test concentration not given here
[12] = budding yeast growth changes without added modifier – OD600, strain BY4716, 24 h, basal condition, primary screen (AID 1173); details: S. cerevisiae BY4716 growth, OD600, 24 h; higher = more signal, called active from +8 up or from −8 down
[13] = viability profiling in MM1S myeloma cells – cell-based, resazurin fluorescence, basal, 24 h, PK04 Diversity Set, profiling panel (AID 1174); details: higher = more signal, called active from +8 up or from −8 down; further: test concentration not given here
[14] = target: Dihydroorotate dehydrogenase (quinone), mitochondrial (Plasmodium falciparum (isolate 3D7)) (UniProt Q08210); assay: inhibition of P. falciparum DHODH – biochemical, C-terminal His tag, absorbance 600 nm, primary screen (AID 1175); details: PfDHODH enzyme, DCIP absorbance 600 nm; higher = more signal, called active from +8 up or from −8 down;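 further: recombinant parasite enzyme with a five histidine tag at its C terminus; test concentration not given here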
Sequence of Dihydroorotate dehydrogenase (quinone), mitochondrial (Plasmodium falciparum (isolate 3D7)) (Q08210 whole entry, looked up): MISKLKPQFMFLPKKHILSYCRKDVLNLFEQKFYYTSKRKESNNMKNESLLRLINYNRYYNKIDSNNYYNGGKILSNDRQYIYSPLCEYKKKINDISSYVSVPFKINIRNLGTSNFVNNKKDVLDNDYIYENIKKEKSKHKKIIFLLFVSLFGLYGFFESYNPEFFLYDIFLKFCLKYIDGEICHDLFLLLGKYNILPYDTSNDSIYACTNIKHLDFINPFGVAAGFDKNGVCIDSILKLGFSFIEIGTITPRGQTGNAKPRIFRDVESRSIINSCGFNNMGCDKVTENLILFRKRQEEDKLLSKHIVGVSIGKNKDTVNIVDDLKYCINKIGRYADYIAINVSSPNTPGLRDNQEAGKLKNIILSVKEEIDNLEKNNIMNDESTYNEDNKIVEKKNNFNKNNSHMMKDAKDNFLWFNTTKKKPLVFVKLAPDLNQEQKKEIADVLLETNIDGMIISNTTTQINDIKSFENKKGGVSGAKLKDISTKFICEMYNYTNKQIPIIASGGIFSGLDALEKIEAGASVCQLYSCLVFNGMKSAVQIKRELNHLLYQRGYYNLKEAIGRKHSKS

[15] = inhibition of PAO1 biofilm formation – strain PAO1, LB-PBS medium, absorbance 600 nm, primary screen (AID 1176); further: test concentration not given here; details: P. aeruginosa PAO1 growth/biofilm, A600, 12 h; higher = more signal
[16] = growth modulation of vineyard yeast isolate – strain RM11-1a, OD600, basal, 24 h, primary screen (AID 1177);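 further: cultures grown under basal conditions with no added stressor; test concentration not given here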; details: S. cerevisiae RM11-1a growth, OD600, 24 h; higher = more signal, called active from +8 up or from −8 down
[17] = growth of efflux-deficient E. coli DRC39 – strain DRC39, OD650, 24 h, E. coli filamentation inducers, primary screen (AID 1178);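 further: growth measured as culture turbidity by optical density at 650 nm; test concentration not given here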; details: E. coli DRC39 acrAB, higher = more signal, called active from +8 up or from −8 down
[18] = growth of efflux-deficient E. coli DRC39 – strain DRC39, OD650, 48 h, E. coli filamentation inducers, primary screen (AID 1179);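 further: screen aims at cell division blockers that make cells filament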; details: E. coli DRC39 delta-acrAB growth, higher = more signal, called active from +8 up or from −8 down
[19] = viability profiling in RPMI8226 myeloma cells – cell-based, resazurin fluorescence, basal, 24 h, PK04 Diversity Set, profiling panel (AID 1180); details: higher = more signal;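 further: RPMI8826 multiple myeloma cell line at 5000 cells per well; test concentration not given here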
[20] = target: E3 ubiquitin-protein ligase XIAP (Homo sapiens) (UniProt P98170); assay: small molecules binding XIAP protein – biophysical, small-molecule microarray, fluorescence 635 nm, primary screen (AID 1181); details: higher = more signal;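 further: score merges 667 nm emission and signal to noise over triplicate slides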
Sequence of E3 ubiquitin-protein ligase XIAP (Homo sapiens) (P98170 whole entry, looked up): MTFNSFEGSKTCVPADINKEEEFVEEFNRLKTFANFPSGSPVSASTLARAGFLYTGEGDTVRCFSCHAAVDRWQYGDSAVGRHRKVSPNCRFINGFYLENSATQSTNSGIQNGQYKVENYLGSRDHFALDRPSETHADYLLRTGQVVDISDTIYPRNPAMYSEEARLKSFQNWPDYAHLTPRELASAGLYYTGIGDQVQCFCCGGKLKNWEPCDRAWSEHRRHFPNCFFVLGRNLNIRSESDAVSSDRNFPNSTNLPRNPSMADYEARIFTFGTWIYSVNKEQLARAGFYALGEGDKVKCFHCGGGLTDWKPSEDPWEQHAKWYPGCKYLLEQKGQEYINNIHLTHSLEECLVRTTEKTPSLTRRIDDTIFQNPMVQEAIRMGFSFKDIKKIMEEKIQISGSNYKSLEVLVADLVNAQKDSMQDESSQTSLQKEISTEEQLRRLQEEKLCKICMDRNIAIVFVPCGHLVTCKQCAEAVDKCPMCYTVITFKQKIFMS

| Structure (SMILES) | z-score [1] | z-score [2] | z-score [3] | z-score [4] | z-score [5] | z-score [6] | z-score [7] | z-score [8] | z-score [9] | z-score [10] | z-score [11] | z-score [12] | z-score [13] | composite z-score [14] | z-score [15] | z-score [16] | z-score [17] | z-score [18] | z-score [19] | composite z-score [20] |
| --- | --- | --- | --- | --- | --- | --- | --- | --- | --- | --- | --- | --- | --- | --- | --- | --- | --- | --- | --- | --- |
| COC(=O)[C@@]1(Cc2ccccc2N=[N+]=[N-])N=C(c2ccc(OCCCO)cc2)O[C@H]1c1ccccc1N=[N+]=[N-] | -1.53 | 0.342 | -5.52 | -3.65 | -4.04 | -1.63 | -0.0913 (inactive) | -1.13 | -2.92 | -2.94 (inactive) | -4.43 | -0.596 (inactive) | -8.41 (active) | -0.071 (inactive) | 0.715 (inactive) | 0.897 (inactive) | 2.12 (inactive) | 1.91 (inactive) | -6.83 | 0.0296 |
| COC(=O)c1c2oc(c1C(=O)OC)C(=O)N(Cc1ccccc1)Cc1cn(nn1)C[C@H](Cc1ccccc1)NC(=O)N[C@H](CO)CC2 | 2.05 | 0.92 | 0.377 | 1.18 | 1.75 | 1.9 | -0.397 (inactive) | -0.201 | -0.62 | 1.27 (inactive) | 1.18 | -1.78 (inactive) | 0.312 (inactive) | -0.519 (inactive) | 0.231 (inactive) | -1.38 (inactive) | 1.33 (inactive) | 1.89 (inactive) | 1.16 | 0.725 |
| COc1ccc([Si](C)(C)[C@@H]2[C@@H](CCn3cc([C@H](O)c4ccccc4)nn3)O[C@]3(C(=O)N(Cc4ccc(N5CCC5=O)cc4)c4ccccc43)[C@H]2C)cc1 | 0.388 | 1.05 | 0.944 | 0.738 | -0.23 | 1.63 | 1.9 (inactive) | -0.0445 | -0.855 | 0.668 (inactive) | 0.606 | 0.204 (inactive) | -0.189 (inactive) | -0.102 (inactive) | 1.36 (inactive) | 2.06 (inactive) | 1.57 (inactive) | 1.18 (inactive) | 1.1 | -0.239 |
| CC(C)C(CO)N1C(=O)[C@@H]2C3C(=O)OCCC/C=C\[C@H]3OC23C=CCN(C(C)(C)C)C(=O)[C@@H]13 (stereo not given in full) | -0.444 | -0.496 | -0.972 | 0.724 | 0.851 | -0.3 | 0.306 (inactive) | 0.0508 | -0.351 | -0.265 (inactive) | -0.263 | 0.463 (inactive) | -0.428 (inactive) | -1.85 (inactive) | -0.0711 (inactive) | -0.348 (inactive) | 0.235 (inactive) | 0.129 (inactive) | -0.489 | -0.204 |
| CN(C)CCCNC(=O)[C@@]1(C)c2ccccc2C(=O)N(Cc2ccccc2)[C@H]1c1ccc(CO)cc1 | 0.0156 | 0.451 | 0.339 | -0.748 | 0.3 | 0.303 | 0.457 (inactive) | -0.798 | 0.445 | 0.356 (inactive) | -0.834 | 0.384 (inactive) | 0.367 (inactive) | -0.106 (inactive) | 0.683 (inactive) | 0.861 (inactive) | -0.147 (inactive) | -0.0983 (inactive) | 0.009 | 0.0155 |
| COc1ccc([Si](C)(C)[C@@H]2[C@@H](CC(=O)N3Cc4ccccc4C[C@H]3CO)O[C@]3(C(=O)N(C)c4ccccc43)[C@H]2C)cc1 | -2.16 | 0.0677 | -4.12 | -2.66 | -4.4 | -0.682 | 1.08 (inactive) | -1.14 | -2.28 | -1.42 (inactive) | -1.35 | -2.33 (inactive) | -2.97 (inactive) | 0.0586 (inactive) | 1.81 (inactive) | 1.87 (inactive) | 1.21 (inactive) | 0.403 (inactive) | -4.65 | -0.0095 |
| COc1ccc(CCNC(=O)[C@@H]2c3ccccc3C(=O)N(Cc3cc(C(F)(F)F)cc(C(F)(F)F)c3)[C@H]2c2ccc(CO)cc2)cc1 | 1.64 | 1.58 | 1.17 | -1.4 | -0.35 | 1.61 | -0.497 (inactive) | -0.0116 | 0.29 | 0.349 (inactive) | 0.317 | -0.662 (inactive) | -0.295 (inactive) | -0.928 (inactive) | 0.279 (inactive) | 0.864 (inactive) | 0.619 (inactive) | 0.591 (inactive) | 0.451 | -0.213 |
| Cc1ccc(S[C@]2(C(=O)O)CC(=O)N(Cc3ccccc3Cl)[C@@H]2c2ccc(CO)cc2I)cc1 | -0.794 | -0.551 | -0.828 | -2.94 | -2.92 | -0.508 | -1.14 (inactive) | -0.615 | -0.589 | 0.459 (inactive) | 0.457 | -3.19 (inactive) | -3.07 (inactive) | 0.297 (inactive) | 1.15 (inactive) | -0.78 (inactive) | 0.0071 (inactive) | -0.26 (inactive) | -2.19 | -0.0388 |
| C=CCC(OC(C)=O)[C@@H]1[C@@H](N(Cc2cccc3ccccc23)C(=O)Cc2ccc(F)cc2)c2cc(OCCCO)ccc2N1C(=O)c1ccc2ccccc2n1 (stereo not given in full) | -0.359 | 0.389 | -0.117 | 0.866 | -0.381 | 1.69 | -0.109 (inactive) | 0.515 | -0.669 | 0.067 (inactive) | -0.157 | 0.0526 (inactive) | 0.263 (inactive) | 0.451 (inactive) | 0.501 (inactive) | -0.142 (inactive) | -0.406 (inactive) | 0.0816 (inactive) | 0.493 | 0.357 |
